The nature of test [1]: qHTS assay to identify small molecule agonists of the estrogen receptor alpha (ER-alpha) signaling pathway in the presence of an antagonist - cell viability counter screen (AID 1259386).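 Also: series mostly up to about 92 µM; cells exposed to compounds for 22 h at 37 °C before the viability read; nearly all actives have a fitted effect of over 30% in size.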 The method, boiled down: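 Fluorescent CellTiter-Fluor viability signal from VM7Luc4E2 cells, with the reagent added during the final hour of a 22hr compound exposure at 37C in the presence of 10.0nM ICI-182,780.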

The target of test [2] is Progesterone receptor (Homo sapiens) (UniProt P06401). The test can be described thus: qHTS assay to identify small molecule agonists of the progesterone receptor (PR) signaling pathway (AID 1346784; calls by dose curve; also: nearly all actives have a fitted effect of over 30% in size). An outline of the steps:
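PR-UAS-bla HEK 293T cells carrying a UAS-driven beta-lactamase reporter were seeded in medium with 2% charcoal-stripped FBS, preincubated 6 hr at 37C, then exposed to compounds in DMSO for 16 hr; agonism was read by LiveBLAzer B/G FRET fluorescence.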
A general note: In qHTS, concentration-response curves come from the screen itself.

Test [3] has the same target. Briefly: qHTS assay to identify small molecule antagonists of the progesterone receptor (PR) signaling pathway (AID 1346795; active = well fitted inhibition curve with a large enough effect in the signal ratio in the repeat runs, not every such curve was filed as active; the % refers to the signal ratio). An outline of the steps:
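PR-UAS-bla HEK293T cells carrying a UAS-driven beta-lactamase reporter were plated in medium with 2% charcoal-stripped FBS and rested 6 hr at 37C. Compounds were added with 1 nM R5020 (final) for 16 hr, then FRET substrate loaded 2 hr at room temperature.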

Test [4] can be described thus: qHTS assay to identify small molecule antagonists of the progesterone receptor (PR) signaling pathway - cell viability counter screen (AID 1346798). Also: series mostly up to about 92 µM; nearly all actives have a fitted effect of over 50% in size. An outline of the steps:
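PR-UAS-bla HEK293T cells in medium with 2% charcoal-stripped FBS were treated with compounds plus R5020 for 16 hr at 37C. Cell viability was then read by CellTiter-Glo luminescence after 30 min at room temperature in the same wells.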

A short description of test [5]: qHTS assay to identify small molecule agonists of the progesterone receptor (PR) signaling pathway - cell viability counter screen (AID 1346799; calls by dose curve; also: nearly all actives have a fitted effect of over 45% in size). An outline of the steps: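 PR-UAS-bla HEK293T cells, 3,000 per well in medium with 2% charcoal-stripped FBS, were preincubated 6 hr at 37C, then exposed to compounds for 16 hr; viability was read as CellTiter-Glo luminescence after 30 min at room temperature.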

Test [6] is described as follows: qHTS assay to identify small molecule antagonists of the TGF-beta/Smad signaling pathway - cell viability counter screen (AID 1346824). Also: nearly all actives have a fitted effect of over 50% in size. An outline of the steps: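 SBE-bla HEK 293T cells, incubated overnight, then compound plus 0.25 ng/mL TGF-beta1 (stock added) for 5 hr at 37 C. Viability was read in the same wells by CellTiter-Glo luminescence after 30 min at room temperature.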

Test [7] can be described thus: qHTS assay to identify small molecule agonists of the TGF-beta/Smad signaling pathway - cell viability counter screen (AID 1346829). Also: top concentration of the series differs between compounds; nearly all actives have a fitted effect of over 45% in size. An outline of the steps:
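HEK 293T SBE-bla line, 5 hr compound exposure at 37 C, multiplexed CellTiter-Glo viability read by luminescence.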

The nature of test [8]: qHTS assay to identify small molecule agonists of the TGF-beta/Smad signaling pathway (AID 1346859; active = well fitted activation curve with a large enough effect in the signal ratio in the repeat runs, not every such curve was filed as active; the % refers to the signal ratio; also: series mostly up to about 77 µM). The method, boiled down: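 HEK 293T cells stably carrying a beta-lactamase reporter driven by the Smad binding element were seeded overnight, exposed to DMSO-dissolved compounds for 5 hr at 37 C, 5% CO2, then loaded with FRET substrate for 2 hr at room temperature.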
A short description of test [9]: Human pregnane X receptor (PXR) small molecule agonists, qHTS cell viability counter screen (AID 1346977). Also: nearly all actives have a fitted effect of over 50% in size. An outline of the steps:
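PXR-Luc HepG2 cells in medium with 5% charcoal-stripped FBS were pre-incubated 5hr, then exposed to compounds for 24hr at 37C. Viability was read in the same wells by CellTiter-Fluor fluorescence, reagent added after 23hr with a 1hr incubation.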

The nature of test [10]: Caspase-3/7 induction in HepG2 cells by small molecules, qHTS assay (AID 1346978). Also: nearly all actives have a fitted effect of over 15% in size. The method, boiled down:
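Wild-type HepG2 cells, 2,000/well, settled 5 hr at 37 C and 5% CO2, then compound-treated for 17 hr; caspase-3/7 activity read by luminescent Caspase-Glo 3/7 after 30 min at room temperature.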

Test [11] can be described thus: Caspase-3/7 induction in CHO-K1 cells by small molecules, qHTS cell viability counter screen (AID 1346979). Also: nearly all actives have a fitted effect of over 35% in size. An outline of the steps:
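Wild-type CHO-K1 cells were seeded at 1,500 per well, rested 5hr at 37 C, then exposed to compounds in DMSO. After 16hr, CellTiter-Fluor reagent was added and fluorescence read 1hr later as the viability measure.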

A short description of test [12]: Caspase-3/7 induction in CHO-K1 cells by small molecules, qHTS assay (AID 1346980). Also: nearly all actives have a fitted effect of over 15% in size. An outline of the steps: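 Wild-type CHO-K1 cells exposed to compounds for 17hr at 37 C, 5% CO2. Caspase-3/7 activity then measured by Caspase-Glo 3/7 luminescence after 30min at room temperature.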
Test [13] addresses Nuclear receptor subfamily 1 group I member 2 (Homo sapiens) (UniProt O75469). The test can be described thus: Human pregnane X receptor (PXR) small molecule agonists, qHTS assay (AID 1346982). Also: nearly all actives have a fitted effect of over 35% in size. The method, boiled down:
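Luminescence (ONE-Glo, 30 min RT) after 24 hr compound exposure of PXR-Luc HepG2 cells; cells rested 5 hr post-plating in 5% charcoal-stripped FBS medium.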

Test [14] concerns the target Acetylcholinesterase (Homo sapiens) (UniProt P22303). Briefly: Acetylcholinesterase (AChE) small molecule antagonists: colormetric cell-based qHTS assay (AID 1347395; calls by dose curve; also: nearly all actives have a fitted effect of over 30% in size; also: potency is read from the fitted curve at half-maximal effect). The method, boiled down: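 SH-SY5Y cells, plated overnight at 37 C, were exposed to compounds for 30 min at 37 C and 5% CO2. Acetylthiocholine plus DTNB was then added, and thiocholine from endogenous AChE was quantified colorimetrically after 90 min at 37 C.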

A short description of test [15]: Caspase-3/7 induction in HepG2 cells by small molecules, qHTS cell viability counter screen (AID 1346981). Also: series mostly up to about 92 µM; nearly all actives have a fitted effect of over 30% in size. The method, boiled down: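 Counter screen for cytotoxicity: HepG2 exposed 16 hr to compounds, then CellTiter-Fluor viability signal (fluorescence, 1 hr reagent incubation).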
For test [16], the target named is Thyrotropin-releasing hormone receptor (Homo sapiens) (UniProt P34981). The test can be described thus: qHTS assay to identify small molecule antagonists of the thyrotropin-releasing hormone receptor (TRHR) signaling pathway (AID 1346877; active = well fitted inhibition curve with a large enough effect in the repeat runs, not every such curve was filed as active; also: series mostly up to about 51 µM). The method, boiled down:
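In this cell-based calcium flux format, HEK293 cells expressing TRHR received test compound for 5 min before the agonist TRH (1 nM final). Dye loading lasted 2 h at 37 °C.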

Test [17] shares this target. The test can be described thus: qHTS assay to identify small molecule agonists of the thyrotropin-releasing hormone receptor (TRHR) signaling pathway (AID 1346891; calls by dose curve; also: series mostly up to about 58 µM). The method, boiled down: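 TRHR-expressing HEK293 cells were plated 18 h at 37 °C/5% CO2, loaded with calcium dye 2 h at 37 °C, then given compound in DMSO; fluorescence was read kinetically for 3 min at 1 s intervals.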

The target in test [18] is Nuclear receptor subfamily 1 group I member 2 (Rattus norvegicus) (UniProt Q9R1A7). The test can be described thus: Rat pregnane X receptor (rPXR) activation by small molecules, qHTS assay (AID 1346983). Also: nearly all actives have a fitted effect of over 20% in size. The note with it: rPXR luciferase reporter cells, One-Glo luminescence, 24 h; hits give high values. An outline of the steps: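 Cell-based rPXR activation assay: rPXR cells, 2,000 per well, rested 5hr at 37 C, then exposed to compounds in DMSO for 24 hr at 37 C. Luciferase activity read by One-Glo luminescence after 30 min at room temperature.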

Test [19] addresses Nuclear receptor subfamily 1 group I member 2 (Homo sapiens) (UniProt O75469). Briefly: CYP3A4 induction through human pregnane X receptor (PXR) by small molecules, qHTS assay (AID 1346984). Also: nearly all actives have a fitted effect of over 40% in size. An outline of the steps: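 DPX-2 reporter cells; 24h cpd, 37C; Luciferin-IPA 3uM final x3h; One-Glo 30 min RT; lumi read.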
Test [20] shares this target. The test can be described thus: Human pregnane X receptor (PXR) activation by small molecules, qHTS assay (AID 1346985). Also: nearly all actives have a fitted effect of over 40% in size. An outline of the steps: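 DPX-2 cells (HepG2 co-transfected with a PXR response element and a CYP3A4-promoter luciferase construct) were seeded at 2,000 per well, rested 5 hr at 37C, then exposed to DMSO-dissolved compounds for 24 hr. Activation was read as luciferase luminescence.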

Unmarked numbers belong to inactive results. Results filed as inconclusive are left out. Activity calls are given as the source filed them. Unless noted, calls follow the shape of the dose curve; as a rule, active = well fitted curve in the direction sought with a large enough effect in the repeat runs; inconclusive = weak or mixed curves; inactive = no such curve, though single readings can be large; an effect the other way counts as inactive or inconclusive.
% is scaled to controls: 0 for no effect and ±100 for the full control effect.

Chain of Acetylcholinesterase (Homo sapiens) (P22303 whole entry, looked up): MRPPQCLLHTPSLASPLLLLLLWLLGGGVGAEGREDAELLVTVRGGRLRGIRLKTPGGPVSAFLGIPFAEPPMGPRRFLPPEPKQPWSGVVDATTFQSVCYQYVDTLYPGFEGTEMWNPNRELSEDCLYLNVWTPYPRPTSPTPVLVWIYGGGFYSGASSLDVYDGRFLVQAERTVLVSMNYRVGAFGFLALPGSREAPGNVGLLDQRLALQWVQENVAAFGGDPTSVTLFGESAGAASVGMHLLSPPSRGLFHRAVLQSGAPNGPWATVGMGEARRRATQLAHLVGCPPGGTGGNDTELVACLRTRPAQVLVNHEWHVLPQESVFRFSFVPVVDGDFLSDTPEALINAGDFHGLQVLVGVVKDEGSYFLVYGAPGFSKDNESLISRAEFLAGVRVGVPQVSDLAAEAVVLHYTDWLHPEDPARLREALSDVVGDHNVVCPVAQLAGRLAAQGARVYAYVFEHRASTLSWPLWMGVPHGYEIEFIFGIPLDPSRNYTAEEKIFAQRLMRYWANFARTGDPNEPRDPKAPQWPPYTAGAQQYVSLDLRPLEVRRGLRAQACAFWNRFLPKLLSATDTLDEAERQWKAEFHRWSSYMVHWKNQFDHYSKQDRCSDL
Chain of Nuclear receptor subfamily 1 group I member 2 (Homo sapiens) (O75469 whole entry, looked up): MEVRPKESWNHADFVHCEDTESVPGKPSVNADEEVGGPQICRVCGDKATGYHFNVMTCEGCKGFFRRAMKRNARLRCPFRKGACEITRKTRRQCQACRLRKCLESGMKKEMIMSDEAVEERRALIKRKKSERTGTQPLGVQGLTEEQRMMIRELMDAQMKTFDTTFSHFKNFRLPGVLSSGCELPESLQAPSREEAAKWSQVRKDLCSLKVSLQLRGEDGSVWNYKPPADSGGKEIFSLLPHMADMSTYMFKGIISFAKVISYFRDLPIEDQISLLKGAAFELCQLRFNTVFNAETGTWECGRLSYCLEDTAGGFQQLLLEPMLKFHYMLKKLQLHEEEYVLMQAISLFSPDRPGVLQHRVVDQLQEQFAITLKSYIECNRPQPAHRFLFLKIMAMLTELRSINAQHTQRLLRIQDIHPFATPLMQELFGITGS
Chain of Thyrotropin-releasing hormone receptor (Homo sapiens) (P34981 whole entry, looked up): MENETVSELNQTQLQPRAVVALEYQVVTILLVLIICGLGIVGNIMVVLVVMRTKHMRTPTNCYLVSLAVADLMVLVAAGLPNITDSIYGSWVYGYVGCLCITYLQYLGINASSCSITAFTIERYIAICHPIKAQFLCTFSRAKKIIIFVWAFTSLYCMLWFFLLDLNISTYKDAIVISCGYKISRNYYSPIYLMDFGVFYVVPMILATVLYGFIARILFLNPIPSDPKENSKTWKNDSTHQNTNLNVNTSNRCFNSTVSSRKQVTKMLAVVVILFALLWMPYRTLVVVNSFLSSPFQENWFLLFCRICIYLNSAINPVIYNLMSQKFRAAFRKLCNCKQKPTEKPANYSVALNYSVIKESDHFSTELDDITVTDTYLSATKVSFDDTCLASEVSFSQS
Chain of Progesterone receptor (Homo sapiens) (P06401 whole entry, looked up): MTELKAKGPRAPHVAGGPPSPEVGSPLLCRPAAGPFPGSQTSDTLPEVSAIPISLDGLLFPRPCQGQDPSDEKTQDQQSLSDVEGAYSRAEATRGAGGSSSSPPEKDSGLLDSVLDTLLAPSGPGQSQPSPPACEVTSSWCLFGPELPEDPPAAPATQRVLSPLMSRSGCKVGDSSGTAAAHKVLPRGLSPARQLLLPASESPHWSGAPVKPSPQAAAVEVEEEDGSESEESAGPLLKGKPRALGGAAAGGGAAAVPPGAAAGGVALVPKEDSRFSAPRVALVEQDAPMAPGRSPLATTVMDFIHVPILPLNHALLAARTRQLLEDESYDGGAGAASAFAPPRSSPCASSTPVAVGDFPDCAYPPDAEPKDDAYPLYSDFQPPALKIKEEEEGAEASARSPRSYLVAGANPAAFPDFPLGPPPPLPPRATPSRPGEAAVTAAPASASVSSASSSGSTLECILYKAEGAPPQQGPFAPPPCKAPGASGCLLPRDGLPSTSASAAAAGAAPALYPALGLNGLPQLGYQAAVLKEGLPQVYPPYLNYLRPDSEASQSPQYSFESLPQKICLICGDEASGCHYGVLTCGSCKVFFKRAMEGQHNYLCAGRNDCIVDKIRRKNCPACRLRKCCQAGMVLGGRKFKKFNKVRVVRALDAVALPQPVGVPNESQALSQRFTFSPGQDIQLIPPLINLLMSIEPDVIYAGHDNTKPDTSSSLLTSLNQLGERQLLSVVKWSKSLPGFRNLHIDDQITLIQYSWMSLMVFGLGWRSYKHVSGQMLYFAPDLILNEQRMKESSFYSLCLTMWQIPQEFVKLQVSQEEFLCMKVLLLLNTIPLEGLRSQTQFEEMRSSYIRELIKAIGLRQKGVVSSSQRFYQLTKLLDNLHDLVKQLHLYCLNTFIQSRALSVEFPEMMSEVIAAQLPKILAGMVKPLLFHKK
Chain of Nuclear receptor subfamily 1 group I member 2 (Rattus norvegicus) (Q9R1A7 whole entry, looked up): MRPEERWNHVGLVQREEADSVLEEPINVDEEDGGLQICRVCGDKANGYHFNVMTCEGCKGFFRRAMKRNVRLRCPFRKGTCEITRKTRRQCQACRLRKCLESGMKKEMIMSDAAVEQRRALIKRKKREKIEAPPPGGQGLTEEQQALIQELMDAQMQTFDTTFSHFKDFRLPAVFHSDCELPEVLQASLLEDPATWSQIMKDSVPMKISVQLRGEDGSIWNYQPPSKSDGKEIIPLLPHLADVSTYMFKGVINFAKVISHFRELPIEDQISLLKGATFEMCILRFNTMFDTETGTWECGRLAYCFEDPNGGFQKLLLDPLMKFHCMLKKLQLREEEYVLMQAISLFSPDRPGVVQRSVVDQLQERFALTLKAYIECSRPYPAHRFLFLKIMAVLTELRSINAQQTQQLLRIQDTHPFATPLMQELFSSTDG

Regarding `C=CC(=O)OCCN(C)C`, the Potency entry in test [1], in [2], in test [3], in test [4], in test [5] and in test [7] was “inactive” in each case. Moreover, the Potency result in test [9], in test [11], in test [13] and in test [14] was “inactive” throughout. Further, the compound was called inactive in test [6], in test [8], in [10] and in test [12].
On to `CCN1CCCC1CNC(=O)C(O)(c1ccccc1)c1ccccc1` (stereo not given), for which the Potency entry in [1], in test [2], in test [3], in test [4], in test [5] and in [7] was “inactive” throughout. The Potency entry in test [9], in [15], in [13] and in test [14] was “inactive” throughout. In addition, the outcome in [6], in [8], in test [10] and in test [12] was inactive.
`C1CN2CCC1CC2`: the Potency entry in test [1], in [2], in test [3], in test [4], in test [5] and in test [7] was “inactive” throughout. The Potency entry in [16], in [15], in test [13] and in test [14] was “inactive” each time. Moreover, the result in [6], in test [8], in test [17], in test [10] and in [12] was inactive.
For the compound `CC[C@@H](CO)NC(=O)[C@@H]1C=C2c3cccc4[nH]cc(c34)C[C@H]2N(C)C1`, the Potency entry in [1], in test [2], in [3], in [4], in [7] and in test [16] was “inactive” throughout. The Potency result in test [9], in test [11], in [15] and in test [13] was “inactive” in each case. The outcome in test [6], in test [8], in [17], in [10] and in test [12] was inactive. Besides, the Potency in [14] is 17.4 µM (active).
`O=c1[nH]c2ccccc2o1`: the Potency entry in test [1], in test [2], in test [3], in test [4], in test [7] and in [16] was “inactive” in each case. Further, the Potency result in test [9], in [11], in test [15] and in test [14] was “inactive” throughout. Further, the compound was classed as inactive in test [6], in test [8], in test [17], in test [10] and in test [12].
Regarding `CN1COCN(Cc2cnc(Cl)s2)/C1=N\[N+](=O)[O-]`, the Potency result in test [1], in test [2], in [3], in test [4], in test [5] and in test [7] was “inactive” in each case. The Potency entry in test [16], in test [9], in test [11], in test [13] and in test [14] was “inactive” in each case. In addition, the compound was classed as inactive in test [8], in test [17] and in test [10].
For the compound `CCOC(=O)NC(C)(C)Cc1ccc(Cl)cc1`, the Potency result in test [1], in [2], in [3], in test [4], in test [5] and in test [7] was “inactive” in each case. The Potency entry in [9], in [11], in test [15], in test [13] and in test [14] was “inactive” in each case. Further, the call in test [6], in test [8] and in test [10] was inactive.
`CCCC(C)C1(CC)C(=O)N=C(S)NC1=O` (stereo not given): the Potency entry in test [1], in test [2], in [3], in [4], in test [5] and in test [16] was “inactive” each time. For the same compound, the Potency entry in [9], in [11] and in test [15] was “inactive” throughout. The compound was called inactive in [6], in test [8], in test [17], in [10] and in test [12]. Besides, the max activation in test [18] was -4.4%.
Regarding `N#CN`, the Potency result in [1], in test [2], in test [3], in test [4], in test [5] and in [16] was “inactive” throughout. Further, the Potency entry in test [9], in test [11], in [15], in test [13], in test [19] and in test [20] was “inactive” in each case. For the same compound, the Potency entry in test [14] is “inactive”. Besides, the call in test [8], in test [17], in test [10] and in [12] was inactive. Besides, in [18], the max activation was 0.661%.

The values are drawn from PubChem BioAssay (Tox21).
